Measurements reported in PubChem BioAssay.
Activity calls are given as the source filed them.

Test: PSAC antagonists in infected red cells, primary screen, cell-based, P. falciparum Indochina, OD700, 1 h (AID 1154)
Conditions: P. falciparum Indochina infected RBC osmotic lysis, higher = more signal, called active from +8 up or from −8 down

Structure (SMILES)	z-score
COCCOC(=O)N1C(=O)[C@@]2(c3cc(C#CCC(C(=O)OC)C(=O)OC)ccc31)[C@H](c1ccc(OCCO)cc1)N1[C@H](c3ccccc3)[C@H](c3ccccc3)OC(=O)[C@H]1[C@@H]2C(=O)Nc1nc2ccccc2s1	4.99 (inactive)
COCCOC(=O)N1C(=O)[C@@]2(c3cc(C#CCNC(N)=O)ccc31)[C@H](c1ccc(O)cc1)N1[C@H](c3ccccc3)[C@H](c3ccccc3)OC(=O)[C@H]1[C@@H]2C(=O)N1CCN(c2ncccn2)CC1	2.78 (inactive)
COc1cc(C(O)C2C=CC3C(=O)N(Cc4ccccc4)C(=O)C3N2n2cnnc2)cc(OC)c1OC (stereo unspecified)	1.15 (inactive)
CCCCC=C[C@@H](NC(=O)c1ccccc1)c1ccccc1	0.318 (inactive)
COc1ccc([Si](C)(C)[C@@H]2[C@@H](CC(=O)N3Cc4ccccc4C[C@H]3CO)O[C@]3(C(=O)N(c4ccccc4)c4ccccc43)[C@H]2C)cc1	6.47 (inactive)
CCOC(=O)C1=CCC(c2ccccc2)N(S(=O)(=O)c2ccc([N+](=O)[O-])cc2)C1 (stereo unspecified)	2.62 (inactive)
[N-]=[N+]=NCc1ccccc1[C@@H]1OC(c2ccc(OCCCO)cc2)=N[C@]1(Cc1ccccc1N=[N+]=[N-])C(=O)N1CCCCC1	16.3 (active)
C=CCN1C(=O)[C@]2(O[C@H](CCO)[C@@H]([Si](C)(C)c3ccc(OC)cc3)[C@@H]2C)c2cc(N3C(=O)COc4ccccc43)ccc21	6.04 (inactive)
COCCCNC(=O)[C@@]1(c2ccc([N+](=O)[O-])cc2)CC(=O)N(CC23CC4CC(CC(C4)C2)C3)[C@@H]1c1ccc(CO)cc1I	24 (active)
CC(C)OC(=O)CC(=O)CC(O)c1ccc([N+](=O)[O-])cc1 (stereo unspecified)	1.92 (inactive)
CCOC(=O)C1=CCC(c2ccco2)N(S(=O)(=O)c2ccc(C)cc2)C1 (stereo unspecified)	9.57 (active)
[N-]=[N+]=Nc1ccccc1[C@@H]1OC(c2ccc(OCCCO)cc2)=N[C@]1(Cc1ccccc1)C(=O)NCc1ccccc1	31.6 (active)
[N-]=[N+]=NCc1ccccc1C[C@@]1(C(=O)N2CCCCC2)N=C(c2ccc(OCCCO)cc2)O[C@@H]1c1ccccc1CN=[N+]=[N-]	27.5 (active)
O=C1C2C=CC(C(O)c3ccc(I)cc3)N(Nc3ccccc3)C2C(=O)N1c1ccccc1 (stereo unspecified)	6.92 (inactive)
CC(C)C(=C=CC[C@@H](O)c1cccc(OCCO)c1)C[C@@H](O)c1ccccn1	8.55 (active)
COC(=O)[C@@]1(Cc2ccccc2CN=[N+]=[N-])N=C(c2ccc(OCCCO)cc2)O[C@H]1c1ccccc1	23.6 (active)
CCOC(=O)C[C@H]1[C@H](OC(=O)c2cc3ccccc3oc2=O)[C@@H](NC(=O)c2ccc3ccccc3c2)c2cc(OCCCO)ccc2N1C(=O)Cc1ccc(OC)cc1	7.22 (inactive)
COC(=O)[C@@]1(Cc2ccc(OC)cc2)[C@H]2c3cc(C(=O)N4CCCC4)n(Cc4cc(C)n(C)n4)c3C[C@H]2CN1C(=O)c1ccccc1	1.46 (inactive)
C=C(CCCC)C(=O)CC[C@H](OC(C)=O)c1ccc(OCCO)cc1	11.3 (active)
COc1ccc(C(=O)Nc2cccc(CN3C(=O)[C@]4(O[C@H](CCn5cc([C@H](O)c6ccccc6)nn5)[C@@H]([Si](C)(C)c5ccc(OC)cc5)[C@@H]4C)c4ccccc43)c2)cc1	1.23 (inactive)
COCCOC(=O)N1C(=O)[C@@]2(c3cc(C#CC4=CCCCC4)ccc31)[C@H](C(=O)N1CCCCCCC1)[C@H]1C(=O)O[C@H](c3ccccc3)[C@H](c3ccccc3)N1[C@@H]2c1ccc(OCCO)cc1	4.58 (inactive)
C=C(CCCC)/C(=C/C[C@H](OC(C)=O)c1ccc(OCCO)cc1)c1cc(C(=O)OC)ccc1OC	24.5 (active)
COc1ccc([Si](C)(C)[C@H]2[C@H](CC(=O)N3CCC[C@H]3CO)O[C@@]3(C(=O)N(Cc4ccc(N5CCC5=O)cc4)c4ccccc43)[C@@H]2C)cc1	10 (active)
[N-]=[N+]=NCc1ccccc1[C@@H]1OC(c2ccc(OCCCO)cc2)=N[C@]1(Cc1ccccc1N=[N+]=[N-])C(=O)NCCN1CCOCC1	16.5 (active)
O=C1C[C@@](C(=O)NCC(F)(F)F)(c2ccc([N+](=O)[O-])cc2)[C@@H](c2ccc(CO)cc2)N1CC12CC3CC(CC(C3)C1)C2	5.86 (inactive)

Test: PSAC antagonists in infected red cells, primary screen, cell-based, P. falciparum Indochina, OD700, 2 h (AID 1155);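 also: lysis reports solute entry through the parasite surface anion channel PSAC; channel blockers reduce lysis of infected cells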
Conditions: P. falciparum Indochina infected erythrocytes, osmotic lysis OD700; higher = more signal, called active from +8 up or from −8 down

Structure (SMILES)	z-score
C=CCC(OC(C)=O)[C@@H]1[C@@H](N(Cc2cc3ccccc3o2)C(=O)c2ccc(-c3ccccc3)cc2)c2cc(OCCCO)ccc2N1C(=O)Cc1ccc(OC)cc1 (stereo partly specified)	0.701 (inactive)
COCC(=C=CC[C@@H](O)c1ccc(OCCO)cc1)CCO	0.492 (inactive)
CC(C)(C)OC(=O)CC[C@]12N=C(c3ccc(OCCCO)cc3)O[C@H]1c1ccccc1N(Cc1ccccc1)C2=O	28.2 (active)
O=C1OCCC/C=C\[C@H]2OC34C=CCN(c5ccc6ccccc6c5)C(=O)[C@H]3N(CCCO)C(=O)[C@@H]4C12 (stereo partly specified)	0.571 (inactive)
C=C/C=C/[C@@H]1C(=C)CN([C@@H](Cc2ccccc2)C(=O)OC)[C@H]1[C@@H](O)Cc1ccccc1	0.362 (inactive)
O=C1NC(=O)C2C1C=CC(C(O)c1ccccn1)N2Nc1ccc(Cl)cc1Cl (stereo unspecified)	0.435 (inactive)
CC(C)C[C@@H]1NC(=O)CNC(=O)[C@@]23C(=O)N[C@@H](Cc4ccccc4)C2[C@H](C)[C@@]2(C)O[C@H]2C3/C=C/C/C=C\CNC1=O (stereo partly specified)	-0.262 (inactive)
CCOC(=O)C1=C[C@@H](c2ccccc2)N(S(=O)(=O)c2ccc(C)cc2)[C@H]1c1ccccc1	2.21 (inactive)
[N-]=[N+]=NCc1ccccc1C[C@]1(C(=O)N2CCOCC2)COC(c2ccc(OCCCO)cc2)=N1	15 (active)
COCCOC(=O)N1C(=O)[C@@]2(c3cc(C#Cc4ccc(OC)cc4)ccc31)[C@H](C(=O)NC[C@H](O)c1ccccc1)[C@H]1C(=O)O[C@H](c3ccccc3)[C@H](c3ccccc3)N1[C@@H]2c1ccc(OCCO)cc1	1.45 (inactive)
COCCOC(=O)N1C(=O)[C@@]2(c3cc(C#CCC(C(=O)OC)C(=O)OC)ccc31)[C@H](c1ccc(OCCO)cc1)N1[C@H](c3ccccc3)[C@H](c3ccccc3)OC(=O)[C@H]1[C@@H]2C(=O)Nc1nc2ccccc2s1	2.47 (inactive)
COCCOC(=O)N1C(=O)[C@@]2(c3cc(C#CCNC(N)=O)ccc31)[C@H](c1ccc(O)cc1)N1[C@H](c3ccccc3)[C@H](c3ccccc3)OC(=O)[C@H]1[C@@H]2C(=O)N1CCN(c2ncccn2)CC1	1.32 (inactive)
COc1cc(C(O)C2C=CC3C(=O)N(Cc4ccccc4)C(=O)C3N2n2cnnc2)cc(OC)c1OC (stereo unspecified)	-0.129 (inactive)
CCCCC=C[C@@H](NC(=O)c1ccccc1)c1ccccc1	0.279 (inactive)
COc1ccc([Si](C)(C)[C@@H]2[C@@H](CC(=O)N3Cc4ccccc4C[C@H]3CO)O[C@]3(C(=O)N(c4ccccc4)c4ccccc43)[C@H]2C)cc1	1.76 (inactive)
CCOC(=O)C1=CCC(c2ccccc2)N(S(=O)(=O)c2ccc([N+](=O)[O-])cc2)C1 (stereo unspecified)	0.987 (inactive)

Structure (SMILES)	z-score
[N-]=[N+]=NCc1ccccc1[C@@H]1OC(c2ccc(OCCCO)cc2)=N[C@]1(Cc1ccccc1N=[N+]=[N-])C(=O)N1CCCCC1	2.78 (inactive)
C=CCN1C(=O)[C@]2(O[C@H](CCO)[C@@H]([Si](C)(C)c3ccc(OC)cc3)[C@@H]2C)c2cc(N3C(=O)COc4ccccc43)ccc21	2.56 (inactive)
COCCCNC(=O)[C@@]1(c2ccc([N+](=O)[O-])cc2)CC(=O)N(CC23CC4CC(CC(C4)C2)C3)[C@@H]1c1ccc(CO)cc1I	8.65 (active)
CC(C)OC(=O)CC(=O)CC(O)c1ccc([N+](=O)[O-])cc1 (stereo unspecified)	0.586 (inactive)
CCOC(=O)C1=CCC(c2ccco2)N(S(=O)(=O)c2ccc(C)cc2)C1 (stereo unspecified)	1.24 (inactive)
[N-]=[N+]=Nc1ccccc1[C@@H]1OC(c2ccc(OCCCO)cc2)=N[C@]1(Cc1ccccc1)C(=O)NCc1ccccc1	29.2 (active)
[N-]=[N+]=NCc1ccccc1C[C@@]1(C(=O)N2CCCCC2)N=C(c2ccc(OCCCO)cc2)O[C@@H]1c1ccccc1CN=[N+]=[N-]	19.6 (active)
O=C1C2C=CC(C(O)c3ccc(I)cc3)N(Nc3ccccc3)C2C(=O)N1c1ccccc1 (stereo unspecified)	2.42 (inactive)
CC(C)C(=C=CC[C@@H](O)c1cccc(OCCO)c1)C[C@@H](O)c1ccccn1	0.809 (inactive)
COC(=O)[C@@]1(Cc2ccccc2CN=[N+]=[N-])N=C(c2ccc(OCCCO)cc2)O[C@H]1c1ccccc1	19.8 (active)
CCOC(=O)C[C@H]1[C@H](OC(=O)c2cc3ccccc3oc2=O)[C@@H](NC(=O)c2ccc3ccccc3c2)c2cc(OCCCO)ccc2N1C(=O)Cc1ccc(OC)cc1	0.935 (inactive)
COC(=O)[C@@]1(Cc2ccc(OC)cc2)[C@H]2c3cc(C(=O)N4CCCC4)n(Cc4cc(C)n(C)n4)c3C[C@H]2CN1C(=O)c1ccccc1	0.279 (inactive)
C=C(CCCC)C(=O)CC[C@H](OC(C)=O)c1ccc(OCCO)cc1	0.316 (inactive)
COc1ccc(C(=O)Nc2cccc(CN3C(=O)[C@]4(O[C@H](CCn5cc([C@H](O)c6ccccc6)nn5)[C@@H]([Si](C)(C)c5ccc(OC)cc5)[C@@H]4C)c4ccccc43)c2)cc1	0.0918 (inactive)
COCCOC(=O)N1C(=O)[C@@]2(c3cc(C#CC4=CCCCC4)ccc31)[C@H](C(=O)N1CCCCCCC1)[C@H]1C(=O)O[C@H](c3ccccc3)[C@H](c3ccccc3)N1[C@@H]2c1ccc(OCCO)cc1	1.19 (inactive)
